In PubChem BioAssay AID504466 (National Center for Advancing Translational Sciences (NCATS), 2011):
Screen size: about 330,000 compounds; about 4,200 (1.3%) were called active. Inconclusive results (about 6%) are left out. Calls come from the whole dose curve; as a rule, active = well fitted activation curve with a large enough effect; inconclusive = small, poorly fitted or top-dose-only effect; inactive = no such curve, though single readings can be large or run the other way. Shown is part of a subset that was picked to be rich in actives. Where a call stands in place of a potency, no number is given.

Assay: qHTS screen for small molecules that induce genotoxicity in human embryonic kidney (HEK293T) cells expressing luciferase-tagged ELG1; note: nearly all actives have a fitted effect of over 60% in size
Details: HEK293T ELG1-luciferase reporter, luminescence, 16 h; series mostly up to 46 µM
Method in brief: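 DMSO vehicle served as control against compound-treated ELG1-luciferase HEK293T cells; exposure lasted 16 hr at 37 °C and 5% CO2, followed by ONE-Glo luminescence detection after 30 min.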
Potency is the fitted concentration of half-maximal effect.

SMILES	Potency
COC(=O)c1ccc(NC(=O)c2ccco2)cc1	20.6 µM (active)
Oc1ccc(/C=N/Nc2nc(-c3ccccc3F)nc3ccccc23)c(O)c1	inactive
COc1ccc2sc(-c3ccc(S(C)(=O)=O)cc3)c(C#Cc3cncn3C)c2c1	inactive
COc1ccc(NC(=O)CS(=O)(=O)c2ccccc2)cc1	inactive
N#CNC1=NCN(CCc2ccccc2)CN1	inactive
O=C(Nc1ccc(NC(=O)c2ccccc2F)cc1)c1ccccc1F	inactive
CC(C)CC1NC(=O)c2cc(Cl)ccc2-n2c1nc1ccccc1c2=O (centres undefined)	inactive
O=C(Nc1ccccc1N1CCN(C(=O)c2ccccc2)CC1)c1ccc2c(c1)OCO2	inactive
CCc1c(C)sc(NC(=O)c2cccs2)c1C(N)=O	18.4 µM (active)
COc1cc(NC(=O)c2[nH]cnc2C(N)=O)cc(C(=O)Nc2cccc(C(F)(F)F)c2)c1	inactive
O=C(COC(=O)CNC(=O)c1ccccc1F)NCC(F)(F)F	inactive
Cc1ccc(-n2nc3cc(Cl)c(NC(=O)c4ccco4)cc3n2)cc1	11.6 µM (active)
CC[C@]12c3[nH]c4ccc(Cl)cc4c3CCN1C(=O)[C@@H](CC(=O)NCCCOC)C[C@@H]2C(=O)N1CCN(C(=O)C2CC2)CC1	inactive
CC1CN(C(=S)SCC(=O)c2ccccc2)CC(C)O1 (centres undefined)	inactive
CCNC(=S)N1CCN(S(=O)(=O)c2ccc(Cl)s2)CC1	inactive
CC[C@]12c3[nH]c4ccc(OC)cc4c3CCN1C(=O)C(CC(=O)NCc1ccco1)C[C@@H]2C(=O)N1CCN(C(=O)C2CC2)CC1 (some centres undefined)	inactive
CS(=O)(=O)N1CCc2nc(-c3ccccc3)sc2C1	9.2 µM (active)
Cc1nnc(NC(=O)c2ccc3nccnc3c2)s1	inactive
Brc1ccccc1/C=N/Nc1nc2ccccc2o1	11.6 µM (active)
COc1ccc(-c2cc(C(=O)NCCCn3ccnc3)no2)cc1	inactive
COc1ccc(CNC(=O)COc2ccccc2C(=O)c2cnn(-c3ccccc3)c2)cc1OC	inactive
CC(=O)Nc1cccc(C(=O)OCC(=O)NCc2cc(C)c(O)c(C)c2)c1	14.6 µM (active)
Nc1ccc(C(=O)Nc2ccccc2N)cc1	14.6 µM (active)
CCS(=O)(=O)n1nc(-c2ccccc2)nc1SCc1ccccc1	10.3 µM (active)
O=C(Nc1ccc(NC(=O)c2ccc3c(c2)OCO3)cc1)c1cccc(Cl)c1	inactive

SMILES	Potency
C[C@H]1CN([C@@H](C)CO)C(=O)Cc2cc(NS(C)(=O)=O)ccc2O[C@@H]1CN(C)CC1CC1	inactive
COc1ccc(-c2noc(CN(C)S(=O)(=O)c3ccc(C)cc3)n2)cc1	inactive
Cc1cc(Cl)c(S(=O)(=O)NCC2CCCO2)cc1OCC(N)=O (centres undefined)	inactive
COc1ccc(-c2noc(-c3cccc(OC)c3OC)n2)cc1OC	3.26 µM (active)
CC1CN/C(=C\C(=O)c2ccc(Br)cc2)C(=O)N1 (centres undefined)	1.3 µM (active)
CCOC(=O)C1=CN(Cc2ccc(Br)cc2)S(=O)(=O)NC1C (centres undefined)	inactive
CCc1ccc(C(=O)COC(=O)c2ccco2)cc1	23.1 µM (active)
CCCCOc1ccc(-c2ncc(C(=O)OCC)c(N)n2)cc1	10.3 µM (active)
Cc1ccc2nc(NC3=NCN(CCc4ccccc4)CN3)nc(C)c2c1	inactive
CCN1C(=O)c2cccc3c(S(=O)(=O)Nc4ccccc4O)ccc1c23	23.1 µM (active)
O=C(C[n+]1cc(Br)cc2ccccc21)c1ccc(F)cc1	inactive
COc1ccc(-c2sc3ccc(OC)cc3c2C#Cc2ccccn2)cc1	inactive
CCN(CC)C(=O)[C@H]1C[C@H](CC(=O)NCC23CC4CC(CC(C4)C2)C3)C(=O)N2CCc3c([nH]c4cc(CCC(=O)N(C)C)ccc34)[C@]12C	inactive
Cc1ccc(-n2c(C)cc(C(=O)CN3C(=O)C(=O)N(C4CCCC4)C3=O)c2C)cc1	inactive
Cc1ccc(S(=O)(=O)NCC(=O)NNC(=O)c2ccc(Br)cc2)cc1C	inactive
CCN(CC(=O)NCc1ccc(F)cc1)S(=O)(=O)c1ccc(Cl)s1	inactive
O=C(Nc1nnc(-c2ccccc2)o1)c1cccc(S(=O)(=O)N2CCOCC2)c1	inactive
O=C1COc2ccc(C(=O)COC(=O)c3ccccc3Cl)cc2N1	inactive
COC(=O)CCC(=O)N1CCCC(CO)(Cc2ccccc2)C1 (centres undefined)	20.6 µM (active)
CCCn1nnc2sc3c(c2c1=O)CCC(C)C3 (centres undefined)	11.6 µM (active)
O=C1OC[C@@H]2CCCN2C(=O)[C@H](CC(=O)N(CCO)Cc2ccccc2)C/C=C\CC[C@@H]1Cc1ccc(F)cc1	inactive
Cc1noc(C)c1NC(=O)Nc1ccc2c(c1)C(=O)N([C@H](C)CO)C[C@H](C)[C@@H](CN(C)S(=O)(=O)c1cn(C)cn1)O2	inactive
O=C(Nc1cccc(S(=O)(=O)N2CCCC2)c1)c1cncc(Br)c1	inactive
COc1ccc(/C=C(\C#N)C(=O)ONC2=NCCCCC2)cc1	inactive
COC(=O)[C@]1(C)N[C@H](CN(C)C(=O)c2ccc(C(C)(C)C)cc2)[C@@H]2C(=O)N(C)C(=O)[C@@H]21	inactive

SMILES	Potency
O=C(NNc1ncnc2c1cnn2-c1ccccc1)c1ccco1	inactive
COc1ccc(CNC(=O)C[C@H]2C[C@H](C(=O)N3CCOCC3)[C@@]3(CCC4CCCC4)c4[nH]c5ccc(Cl)cc5c4CCN3C2=O)cc1OC	inactive
CC(=O)Nc1ccc(S(=O)(=O)Nc2cccc(NC(=O)C(C)(C)C)c2)cc1	inactive
C#CCOCCOCCOCCNc1nc(N2CCN(C(=O)C([C@@H](C)O)n3cc([C@@H](N)CCCCN)nn3)CC2)nc(N2CCN(C(=O)[C@H](CCCCN)n3cc(CN)nn3)CC2)n1 (some centres undefined)	inactive
O=C(CN1C(=O)c2cccc3cccc1c23)Nc1ccccc1	inactive
CC(=O)C(CC(=O)N1CCCC1)C(=O)Nc1ccc(Cl)cc1 (centres undefined)	inactive
COc1cc(OC)c2c(-c3cccc(-c4cccc(N)c4)c3)cc(=O)oc2c1	inactive
CCOC(=O)CSc1nnc(NC(=O)c2cccc(S(=O)(=O)N3CCCC3)c2)s1	inactive
O=C(COC(=O)Cn1cnc2ccccc21)Nc1cccc2c1C(=O)c1ccccc1C2=O	inactive
COc1ccc(-c2noc(CNC(=O)C(C)Oc3ccccc3)n2)cc1 (centres undefined)	inactive
CCS(=O)(=O)Nc1cccc(-c2cc(-c3ccccc3)c3cc(C)ccc3n2)c1	inactive
Cc1cc(C)nc(Nc2n[nH]c(-c3ccccc3N)n2)n1	2.31 µM (active)
CC(C)CC1(C)NC(=O)N(CC(=O)Nc2ccc3c(c2)OCCO3)C1=O (centres undefined)	inactive
COc1cc(/C=C/C(=O)OCC(=O)NCCCc2ccccc2)ccc1O	inactive
COC(=O)CCNc1ccc2c(c1)OCCO2	9.2 µM (active)
Cc1cccc2c(=O)n3c(nc12)CCCCC3	inactive
O=C(Nc1cc(C(F)(F)F)ccc1Cl)c1cc(C2CC2)on1	inactive
C=CCC[C@@H](Cc1ccc(F)cc1)C(=O)O[C@H](CNC(=O)[C@H](CC=C)CC(=O)N(CCO)Cc1ccccc1)c1ccccc1	inactive
O=C(COc1cccnc1[N+](=O)[O-])Nc1ccc(Cl)cc1F	inactive
COc1cccc(C(=O)Nc2nnc(S(=O)(=O)N(C)c3ccccc3)s2)c1	inactive
COc1cc(C)ccc1OCC(=O)OCC(=O)c1ccc[nH]1	inactive
Cc1cccc(C)c1Nc1nnc(SCC(=O)NCCCN2CCCC2=O)s1	inactive
CCN(C(=O)CSc1nnnn1-c1ccc(OC)cc1)C1CCS(=O)(=O)C1 (centres undefined)	inactive
CN1CCN(c2ccc(NC(=O)c3ccc4c(c3)[nH]c(=O)n4Cc3ccc(F)cc3)cc2)CC1	inactive
CN1CCN(c2ccc(NC(=O)c3cc(Cl)c4c(c3)OCCO4)cc2)CC1	inactive

SMILES	Potency
COC(=O)c1cc(OC)c(OC)cc1NC(=O)CSc1ccc(C)cc1	inactive
CCC(=O)Nc1ccc2nn(-c3ccc(F)cc3)nc2c1	1.46 µM (active)
O=C(CSC(=S)N1CCOCC1)c1cc(Br)cc(Br)c1O	inactive
COc1ccc(S(=O)(=O)N(C)C[C@H]2Oc3ccc(NS(=O)(=O)c4cccs4)cc3CC(=O)N([C@H](C)CO)C[C@H]2C)cc1	inactive
COc1cccc(C(=O)Nc2cccnc2)c1OC	inactive
CCCCCCCCC(=O)NCCOc1ccccc1	inactive
O=C1c2ccccc2C(=O)N1CCOc1ccc(F)cc1	20.6 µM (active)
COc1ccc(CN2C(CC(=O)Nc3cccnc3)c3ccc(C(F)(F)F)cc3S2(=O)=O)cc1 (centres undefined)	inactive
COc1ccc(C2=Nn3c(nnc3-c3ccccc3OC)SC2)cc1OC1CCCC1	inactive
O=C(COC(=O)/C=C/c1cccc(Cl)c1)NCc1cccs1	inactive
COc1cc(OC)cc(C(=O)NC(C(=O)N2CCC2)C(C)C)c1 (centres undefined)	inactive
COc1ccc(S(=O)(=O)N2CCOCC2)cc1NC(=O)CSc1nnc(NC2CC2)s1	inactive
CN[C@H](C(=O)NC[C@H]1O[C@@H](n2cnc3c(N)ncnc32)[C@H](O)[C@@H]1O)[C@@H](C)OCc1ccccc1	inactive
CC1CCCCC1NC(=O)COc1ccc(C#N)cc1 (centres undefined)	inactive
O=C(COC(=O)COc1cc(Cl)c(Cl)cc1Cl)NC1CC1	inactive
CC(C)NC(=O)Nc1cccc2c1O[C@H](CN(C)S(=O)(=O)c1cccs1)[C@@H](C)CN([C@H](C)CO)C2=O	inactive
O=C(CSCc1ccc(Cl)cc1)N1CCN(Cc2ccc3c(c2)OCO3)CC1	inactive
CN(C)S(=O)(=O)c1ccc2oc(SCC(=O)Nc3ccccc3F)nc2c1	10.3 µM (active)
O=C(OCC(=O)N1CCN(c2ccccc2)CC1)c1ccc([N+](=O)[O-])s1	inactive
O=C(COC(=O)c1cccc(Cl)c1)NC(=O)NCc1ccccc1	inactive
CCCCCCOc1ccc(OC(=O)c2cccnc2)cc1	inactive
CCCCC(=O)Nc1ccc(C(=O)Nc2cc(C(F)(F)F)ccc2Cl)cc1	inactive
Cc1cc(=O)oc2cc(OCCC[n+]3ccccc3)ccc12	inactive
Cc1cccc(N2O[C@H]3C=CC2CCCC3)n1	inactive
